G9a block = blocks human histone lysine methyltransferase G9a. hit rate 8.8% among 350,000. Potency, µM (doses to about 102 µM), for the others: top-dose activity, negative = inhibition, usual class: inhibitors. Q96KQ7. G9a H3K9 monomethylation, AlphaScreen, 2 h; further: potency means the concentration at half of the fitted maximal effect; on the % scale 0 is the no-effect control and ±100 the full control effect; nearly all actives have a fitted effect of over 75% in size
Target sequence (Q96KQ7 913-1193 limits assumed): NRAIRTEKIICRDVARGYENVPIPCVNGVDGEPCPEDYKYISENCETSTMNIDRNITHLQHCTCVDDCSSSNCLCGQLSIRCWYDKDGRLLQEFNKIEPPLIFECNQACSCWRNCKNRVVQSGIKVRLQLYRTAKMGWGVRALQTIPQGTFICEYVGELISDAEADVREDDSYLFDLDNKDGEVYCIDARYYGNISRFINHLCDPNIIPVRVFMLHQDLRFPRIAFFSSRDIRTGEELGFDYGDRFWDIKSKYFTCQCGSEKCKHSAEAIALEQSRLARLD
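Step 1: enzyme (final 20 nM) with compound, 15 min RT. Step 2: substrate peptide 500 nM and SAM 20 uM, 2 h RT. Step 3: anti-H3K9me1 antibody and AlphaScreen beads, 10 min, then plate read.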
PLK1 PBD block = inhibitors of human PLK1 polo-box domain binding. P53350. Plk1 PBD binding of FITC phosphopeptide, fluorescence polarization. Potency, µM, inactives show max response, negative = inhibition, usual class: inhibitors. hit rate 2.8% among 360,000. AID 720504; further: potency means the concentration at half of the fitted maximal effect; series mostly up to about 57 µM; on the % scale 0 is the no-effect control and ±100 the full control effect; nearly all actives have a fitted effect of over 65% in size
JMJD2A Tudor = blocks the human JMJD2A Tudor domain | AlphaScreen JMJD2A-Tudor / H3K4me3 peptide binding | Potency, µM (doses to about 114 µM), for inactives: at the top dose activity change, negative = inhibition, hits mostly inhibitors | hit rate 4.4% among 390,000 | AID 504339; further: potency means the concentration at half of the fitted maximal effect; on the % scale 0 is the no-effect control and ±100 the full control effect; nearly all actives have a fitted effect of over 50% in size
HP1b chromo inh = blocks HP1-beta chromodomain binding to methylated histone tails; AlphaScreen HP1-beta / biotin-H3K9me3 peptide binding; P83916; hit rate 0.56% among 390,000; Potency, µM (titrated, usually from 114 µM), inactives show at the highest dose activity change, negative = inhibition, usual class: inhibitors; AID 540317; further: potency means the concentration at half of the fitted maximal effect; nearly all actives have a fitted effect of over 70% in size
Target sequence (P83916 whole entry, looked up): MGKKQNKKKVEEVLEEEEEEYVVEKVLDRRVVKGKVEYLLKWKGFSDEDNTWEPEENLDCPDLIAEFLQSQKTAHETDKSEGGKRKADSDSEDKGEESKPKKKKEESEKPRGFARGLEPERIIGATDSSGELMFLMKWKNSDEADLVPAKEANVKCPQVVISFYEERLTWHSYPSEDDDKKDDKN
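AlphaScreen: HP1-beta (50 nM) preformed 30 min with biotin-H3(1-18)K9me3 peptide (50 nM) in PBS pH 7.4, 0.01% Tween-20. Compound added for 30 min at RT, then streptavidin donor/nickel chelate acceptor beads (10 ug/mL) for 30 min.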
PI5P4K alpha inh = inhibitors of human PI5P4K alpha; PI5P4Kalpha enzyme, ADP-Glo luminescence, 60 min; active compounds read low; max response, %; P48426; hit rate 1.2% among 330,000; active means max response of -50% or lower; inconclusive means between -30% and -50%; inactive means -30% or higher; further: value at the top dose of about 77 µM; on the % scale 0 is the no-effect control and ±100 the full control effect
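Reactions run in 0.038 M HEPES pH 7.4, 0.28 mM EGTA, 0.1% CHAPS and 5% DMSO, with PI5P4Kalpha, substrate, compound and 5 microM ATP final, one hour at room temperature. Readout is ADP-Glo luminescence.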
BAZ2B inh = BAZ2B (human) inhibition | hit rate 4.4% among 360,000 | Potency, µM (series often up to 114 µM), for inactives: at the top dose activity change, negative = inhibition, hits mostly inhibitors | AID 504333 | AlphaScreen BAZ2B-H3K14Ac peptide displacement | Q9UIF8; further: potency means the concentration at half of the fitted maximal effect; on the % scale 0 is the no-effect control and ±100 the full control effect; nearly all actives have a fitted effect of over 60% in size
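AlphaScreen displacement: compounds (up to 110uM) incubated 30 min at room temperature with a preformed 50 nM BAZ2B/50 nM biotinylated H3K14Ac peptide complex in PBS pH 7.4 with Tween-20. Donor and acceptor beads at 10 ug/mL final added, 20 min light-protected before reading.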
Starred values were filed as active, the others as inactive; u = inconclusive; x = not tested or not shown; [ ] = remark or other dose. Sampled rows, rich in hits. Any-hit rate of the full collection: about 12%. Unless noted, the call rests on the fitted dose curve; in most records, active means well fitted curve in the direction sought with a large enough effect; inconclusive means small, poorly fitted or top-dose-only effect, or another doubt; inactive means no such curve, though single readings can be large; an effect the other way counts as inactive or inconclusive.

SMILES | G9a block | PLK1 PBD block | JMJD2A Tudor | HP1b chromo inh | PI5P4K alpha inh | BAZ2B inh
COC(=O)C/C=N/N=C1/NC(=O)/C(=C/C(=O)O)S1 | 44.7µM* | -1.5% | 50.1µM* | 90.1% | -70.9* | -33.0%
C=CCOc1ccc(CNn2cn[nH]c2=S)cc1OCC | 32.3%[0.501 µM] | 1.2% | 8.91µM* | 20.3% | x | -3.8%
CCOC(=O)/C(C#N)=N/Nc1ccc(S(=O)(=O)N2CCc3ccccc32)cc1 | u | -1.7% | u | u | 1.1 | u
CCNS(=O)(=O)c1ccc(NC(=S)NCC2CCCO2)cc1 (centres undefined) | x | 23.8µM* | u | -8.2% | -24.5 | -4.5%
COc1ccc2nc(-n3c(C)ccc3C)sc2c1 | u | -0.5% | u | 21.1% | x | u
C#CCOCCOCCOCCNc1nc(N2CCOCC2)nc(N2CCN(C(=O)[C@H](CC(N)=O)n3cc(C(N)[C@@H](C)CC)nn3)CC2)n1 (some centres undefined) | x | -13.9% | -30.9% | 25.1% | 0.0 | x
O=S(=O)(Nc1ccc(N2CCOCC2)cc1)c1ccccc1 | u | -9.3% | -5.0% | 14.5% | -6.1 | 6.0%
CC(=O)Nc1ccc(S(=O)(=O)N(C)CC(=O)OCC(=O)N2CC(C)OC(C)C2)cc1 (centres undefined) | 29.7%[12.7 µM] | -5.0% | -5.8% | 3.0% | -0.7 | 26.0%
Cc1ccc(NC(=O)Cn2cc(S(=O)(=O)c3ccccc3)c(=O)c3cc4c(cc32)OCO4)cc1 | u | x | -12.6% | 21.8% | x | u
CCN(CC)C(=O)[C@H]1C[C@H](CC(=O)NC(C)(C)C)C(=O)N2CCc3c([nH]c4cc(-c5ccco5)ccc34)[C@]12C | x | -7.5% | u | 2.8% | 4.1 | x
O=C(CSc1nc2ccccc2[nH]1)N1CCN(c2ccccc2)CC1 | u | 0.9% | -4.4% | 16.9% | x | -11.3%
CCOC(=O)[C@H]1[C@H]2COc3ccc(OC)cc3[C@@H]2N2C(=O)c3ccccc3NC(=O)[C@@]12C | 18.0%[2.33 µM] | -17.4% | -17.2% | 29.0% | 2.0 | -3.2%
CC(C)CC(=O)N1CCN(c2ccc([N+](=O)[O-])cc2Cl)CC1 | -2.1%[59 µM] | 26.7µM* | -31.6% | -7.6% | -9.8 | -4.2%
Cc1[nH]cnc1CSCCN | u | -7.8% | 1µM* | -5.8% | -5.4 | u
O=C(NC1CCCCC1)c1cc(-c2cccs2)on1 | u | -5.6% | -15.8% | -10.2% | 1.6 | 6.5%
O=c1c2cc(Br)ccc2[nH]c(=S)n1Cc1ccccn1 | 7.94µM* | u | -8.1% | 47.2% | -6.2 | -3.6%
CC(=O)c1ccc(-c2cnc3c(NC=O)cc(-c4cccc(C(=O)N(C)C)c4)cn23)cc1 | x | -11.1% | x | x | -59.1* | x
Cc1ccccc1OCC(O)CN1CCN(CC(O)COc2ccccc2C)C(C)C1 (centres undefined) | 17.8%[2.33 µM] | 1.1% | 2µM* | u | 14.4 | 22.4µM*
COc1ccc([N+](=O)[O-])cc1NS(=O)(=O)c1ccccc1 | 0.794µM* | u | -15.2% | 10.8% | -8.8 | -0.3%
CCOC(=O)C1=C(O)C(=O)N(CCCn2ccnc2)C1c1ccc(OC)cc1 (centres undefined) | 44.7µM* | x | x | x | x | -36.1%
CCN(Cc1cccs1)C(=O)CN1CCN(S(=O)(=O)c2ccc3c(c2)OCCCO3)CC1 | 44.7µM* | 0.4% | -5.5% | 24.2% | -6.6 | 8.9%
Cc1ccc(C(=O)Nc2cccnc2)cc1NC(=O)c1ccco1 | -3.0%[59 µM] | -2.4% | -15.7% | 16.3% | 0.6 | 6.3%
Cc1ccccc1-n1c([C@@H]2C[C@H]2c2ccccc2)n[nH]c1=S | x | -10.6% | 44.7µM* | 8.7% | -10.0 | -16.4%
Cc1cc(Cl)ccc1NS(=O)(=O)c1c(C(=O)N2CCCCCC2)c(C)n(C)c1C | 10.8%[59 µM] | x | -32.0% | 9.0% | x | u
O=C(Nc1ccc(N2CCC(N3CCCCC3)CC2)c(C(=O)O)c1)c1ccc(Br)cc1 | -31.1%[59 µM] | x | u | 14.4% | x | 79.4µM*
SMILES | G9a block | PLK1 PBD block | JMJD2A Tudor | HP1b chromo inh | PI5P4K alpha inh | BAZ2B inh
COc1ccccc1-c1ocnc1C(=O)Nc1ccc(N2CCOCC2)cc1N1CCOCC1 | 50.1µM* | -14.0% | u | -13.0% | -0.6 | -15.1%
COC(=O)CC1Oc2ccc(F)cc2-n2cc(-c3ccc(Cl)cc3)nc21 (centres undefined) | -2.2%[59 µM] | x | -15.3% | 0.2% | x | -28.3%
CCOc1ccccc1NC(=O)COc1coc(CN2CCCc3ccccc32)cc1=O | 50.1µM* | -2.8% | u | -20.2% | -5.8 | u
Cc1cc(N2CCN(c3ccccc3)CC2)nc2ccccc12 | 33.4% | 2.4% | 20.6% | 94.3% | -4.2 | 11.4%
Cc1c(NC(=O)c2cccs2)cccc1-c1nc2cc(Cl)ccc2o1 | 3.1%[59 µM] | x | -20.2% | 11.4% | x | -22.0%
COc1ccc(CCNC(=O)CSCC(=O)Nc2ccccc2)cc1OC | x | -13.3% | -15.3% | 14.7% | -7.1 | -3.5%
COCCNc1oc(-c2ccc(COc3ccc(OC)cc3)o2)nc1C#N | -28.7%[59 µM] | x | u | u | x | u
CCN(CC)C(=O)CSc1nnc(-c2ccccn2)n1-c1ccccc1OC | 16.1%[59 µM] | -17.4% | u | 45.4% | -3.4 | 89.1µM*
O=C(O)C(Cc1c[nH]c2ccccc12)N1C(=O)C2C3c4ccccc4C(c4ccccc43)C2C1=O (centres undefined) | 25.1µM* | -5.2% | -11.4% | 17.5% | 13.5 | u
CC(C)OCCCN1C(=O)c2[nH]nc(-c3ccccc3O)c2C1c1ccccc1F (centres undefined) | -6.0%[59 µM] | x | -31.6% | 29.2% | x | -22.1%
CCOC(=O)c1cc2c(ccn2C)n1CC(=O)N1CCC(Cc2ccccc2)CC1 | 39.8µM* | -9.0% | 35.5µM* | u | x | 25.1µM*
N[C@@H](COP(=O)(O)O)C(=O)O | -22.2%[59 µM] | x | x | x | x | x
O=C(N/N=C/c1c[nH]c2ccccc12)c1[nH]c2ccc(Br)cc2c1-c1ccccc1 | 20.9%[59 µM] | 8.44µM* | u | -7.2% | u | -27.8%
C/C(=N\NC(=O)c1c[nH]c2ccccc12)c1ccccn1 | 15.5% | -4.2% | 50.1µM* | 39.2% | 3.6 | 10µM*
COc1ccccc1/C=C/C=N/n1c(-c2cc(C)[nH]n2)n[nH]c1=S | 1.58µM* | -16.0% | 7.94µM* | -29.9% | -0.6 | u
CCc1nc2c(OCc3ccc(C#N)cc3)cccn2c1N(C)C(=O)C(C)C | x | -6.9% | x | x | -2.1 | x
COc1ccccc1/C=C/C=N/n1c(-c2ccccn2)n[nH]c1=S | 1.58µM* | -10.6% | 8.91µM* | 8.1% | -9.4 | 14.1µM*
CCCCC(CC)CNC(=O)CN(C)S(=O)(=O)c1ccc2c(c1)c(=O)n(C)c(=O)n2C (centres undefined) | 1.2%[59 µM] | x | 6.1% | 39.7% | x | -1.9%[57.1 µM]
CCOC(=O)C1C(=O)CC(=O)C(C(=O)OCC)C1c1ccc(O)cc1 (centres undefined) | x | -2.7% | x | x | -8.2 | x
CC(=O)Nc1ccc(S(=O)(=O)Nc2nnc(Cc3ccc(Cl)cc3)s2)cc1 | 22.4µM* | 26.7µM* | 1.1% | 0.2% | -14.2 | -23.8%
CNC(=O)c1c(NC(=O)c2ccco2)sc2c1CCC2 | x | -4.1% | -5.0% | 45.8% | -0.2 | -10.3%

High-throughput results from PubChem BioAssay.
